# Results from PubChem BioAssay (EPA / NIEHS).
# Inconclusive results are not listed. The source made the active and inactive calls. Rule for the calls: active = hit-call score of the fitted dose curve at least 0.9, where 1 is the maximum; inconclusive = response in the unintended direction; inactive = score below 0.9.
# Key:
# [1] = biological target: human Neurokinin, NK2 Receptor, TACR2 (gene 6865) (UniProt P21452); test: NVS_GPCR_hNK2: NovaScreen (NVS) G Protein-Coupled Receptor Assay for human Neurokinin, NK2 Receptor (AID 2283278);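 note: actives reduce bound radioligand signal relative to DMSO baseline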
# In short: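 Filter-based scintillation counting measured radioligand bound to receptor extracted from CHO cells, 4 hours after compound addition. Chemicals screened first at 25 uM in duplicate, with actives retested in concentration series relative to DMSO.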
# [2] = biological target: human Adrenergic, Alpha 2c Receptor (Adra2C), ADRA2C (gene 152) (UniProt P18825); test: NVS_GPCR_hAdra2C: NovaScreen (NVS) G Protein-Coupled Receptor Assay for human Adrenergic, Alpha 2c Receptor (Adra2C) (AID 2283259)
# In short: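 Radioligand binding on Sf9-expressed receptor membranes, 1 h after chemical dosing, filter-based scintillation read-out. Loss of binding fitted positively versus DMSO; primary duplicate screen at 25 uM, actives retested in concentration series.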
# [3] = biological target: Type-1 angiotensin II receptor (Homo sapiens) (UniProt P30556); test: NVS_GPCR_hAT1: NovaScreen (NVS) G Protein-Coupled Receptor Assay for human Angiotensin II receptor type 1 (AT1) (AID 2283263)
# In short: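 Membranes from KAN-TS cells; radioligand competitive displacement, 3 h, filtration and scintillation counting. Single-point duplicate screen at 25 uM, then concentration-response up to 50 uM for hits; loss of signal fitted versus DMSO.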
# [4] = biological target: human Dopamine Receptor D2 (DRD2), DRD2 (gene 1813) (UniProt P14416); test: NVS_GPCR_hDRD2s: NovaScreen (NVS) G Protein-Coupled Receptor Assay for human Dopamine Receptor D2 (DRD2) (AID 2283266)
# Chain of human Dopamine Receptor D2 (DRD2), DRD2 (gene 1813) (P14416 whole entry, looked up): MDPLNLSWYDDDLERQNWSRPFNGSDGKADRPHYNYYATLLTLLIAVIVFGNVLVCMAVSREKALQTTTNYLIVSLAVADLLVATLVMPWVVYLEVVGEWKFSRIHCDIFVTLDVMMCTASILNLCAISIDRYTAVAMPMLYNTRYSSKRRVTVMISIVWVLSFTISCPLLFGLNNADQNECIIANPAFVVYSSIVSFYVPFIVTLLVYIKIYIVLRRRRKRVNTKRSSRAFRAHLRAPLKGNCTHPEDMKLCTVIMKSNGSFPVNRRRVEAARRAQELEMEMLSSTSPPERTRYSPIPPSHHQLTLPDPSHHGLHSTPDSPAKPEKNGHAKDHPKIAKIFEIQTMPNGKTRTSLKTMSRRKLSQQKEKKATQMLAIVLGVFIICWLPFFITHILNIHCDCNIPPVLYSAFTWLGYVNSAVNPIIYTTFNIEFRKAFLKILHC
# In short: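 Radioligand displacement used human DRD2 membranes extracted from CHO cells and was read by filter-based scintillation counting after 1.5 hours. Primary screening was in duplicate at 25 uM. Loss of signal versus DMSO was fitted, with concentration series in follow-up.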
# [5] = biological target: D(1A) dopamine receptor (Homo sapiens) (UniProt P21728); test: NVS_GPCR_hDRD1: NovaScreen (NVS) G Protein-Coupled Receptor Assay for human Dopamine Receptor D1 (DRD1) (AID 2283269)
# Chain of D(1A) dopamine receptor (Homo sapiens) (P21728 whole entry, looked up): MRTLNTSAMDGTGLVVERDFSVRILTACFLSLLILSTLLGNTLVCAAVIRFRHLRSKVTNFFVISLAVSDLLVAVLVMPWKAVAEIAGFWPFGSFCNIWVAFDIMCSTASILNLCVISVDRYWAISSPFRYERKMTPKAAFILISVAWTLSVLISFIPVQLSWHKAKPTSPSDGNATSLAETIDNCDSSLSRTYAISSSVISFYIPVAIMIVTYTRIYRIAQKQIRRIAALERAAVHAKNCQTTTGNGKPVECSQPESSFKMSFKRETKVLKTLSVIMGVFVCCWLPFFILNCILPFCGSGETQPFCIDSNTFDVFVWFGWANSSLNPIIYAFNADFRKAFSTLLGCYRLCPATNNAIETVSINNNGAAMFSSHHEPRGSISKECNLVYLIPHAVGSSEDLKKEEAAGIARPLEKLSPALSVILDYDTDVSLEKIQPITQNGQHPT
# In short: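 HEK293-derived receptor preparation; radioligand competitive displacement; 1 h; filtration + scintillation counting. DMSO = negative control/baseline. Primary: 25 uM, duplicate; secondary: concentration–response for actives.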
# [6] = biological target: human Neuropeptide Receptor Y1 (NPY1), NPY1R (gene 4886) (UniProt P25929); test: NVS_GPCR_hNPY1: NovaScreen (NVS) G Protein-Coupled Receptor Assay for human Neuropeptide Receptor Y1 (NPY1) (AID 2283276)
# Chain of human Neuropeptide Receptor Y1 (NPY1), NPY1R (gene 4886) (P25929 whole entry, looked up): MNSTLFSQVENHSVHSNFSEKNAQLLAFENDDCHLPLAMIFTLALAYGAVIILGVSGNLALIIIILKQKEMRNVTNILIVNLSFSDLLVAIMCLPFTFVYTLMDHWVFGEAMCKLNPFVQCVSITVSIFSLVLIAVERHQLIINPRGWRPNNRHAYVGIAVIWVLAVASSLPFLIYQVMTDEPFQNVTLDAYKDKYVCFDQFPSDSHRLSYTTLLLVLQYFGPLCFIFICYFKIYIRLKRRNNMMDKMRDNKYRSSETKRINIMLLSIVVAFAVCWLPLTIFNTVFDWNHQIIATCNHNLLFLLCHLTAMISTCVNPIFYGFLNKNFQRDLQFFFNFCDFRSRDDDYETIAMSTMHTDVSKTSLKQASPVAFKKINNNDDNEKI
# In short: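 Cell-free radioligand binding using receptor extracted from SK-N-MC cells, 1 h incubation, filter-based scintillation counting. Primary screen single concentration 25 uM in duplicate; actives followed in concentration series. Loss of bound signal scored versus DMSO.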
# [7] = biological target: human Endothelin Receptor Type B (ETB), EDNRB (gene 1910) (UniProt P24530); test: NVS_GPCR_hETB: NovaScreen (NVS) G Protein-Coupled Receptor Assay for human Endothelin Receptor Type B (ETB) (AID 2283267)
# In short: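 Human astrocytoma cell membranes; radioligand competitive binding read by filter scintillation counting 4 hours after dosing. Single-concentration duplicate screen at 25 uM, then singleton concentration-response up to 50 uM; loss of signal versus DMSO.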
# [8] = biological target: human Leukotriene B4 Receptor 1 (LTB4-BLT1), LTB4R (gene 1241) (UniProt Q15722); test: NVS_GPCR_hLTB4_BLT1: NovaScreen (NVS) G Protein-Coupled Receptor Assay for human Leukotriene B4 Receptor 1 (LTB4-BLT1) (AID 2283271)
# In short: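 Radioligand displacement binding on receptor extracted from human neutrophils, cell-free, 1 h after dosing; filter-based scintillation counting. Primary screen in duplicate at 25 uM, actives retested in concentration-response up to 50 uM; loss of signal versus DMSO.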
# [9] = biological target: Beta-2 adrenergic receptor (Homo sapiens) (UniProt P07550); test: NVS_GPCR_hAdrb2: NovaScreen (NVS) G Protein-Coupled Receptor Assay for human Adrenergic, Beta 2 Receptor (Adrb2) (AID 2283261)
# Chain of Beta-2 adrenergic receptor (Homo sapiens) (P07550 whole entry, looked up): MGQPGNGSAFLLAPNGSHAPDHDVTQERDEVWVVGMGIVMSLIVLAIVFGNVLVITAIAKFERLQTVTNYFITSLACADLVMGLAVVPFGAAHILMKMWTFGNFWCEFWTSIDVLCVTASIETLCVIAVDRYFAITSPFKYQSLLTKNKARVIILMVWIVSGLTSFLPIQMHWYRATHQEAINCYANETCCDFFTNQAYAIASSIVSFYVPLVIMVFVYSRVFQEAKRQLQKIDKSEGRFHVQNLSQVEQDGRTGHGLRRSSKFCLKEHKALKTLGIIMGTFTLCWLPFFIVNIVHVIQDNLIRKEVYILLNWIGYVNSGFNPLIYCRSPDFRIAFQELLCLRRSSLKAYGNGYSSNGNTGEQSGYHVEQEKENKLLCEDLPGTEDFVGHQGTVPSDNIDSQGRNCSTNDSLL
# In short: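 Filter-based radioligand binding using receptor prepared from CHO cells, 1 h incubation, scintillation counting. Primary screen in duplicate at 25 uM, actives retested in concentration series; loss of binding relative to DMSO.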
# [10] = biological target: human Adrenergic, Beta 3 Receptor (Adrb3), ADRB3 (gene 155) (UniProt P13945); test: NVS_GPCR_hAdrb3: NovaScreen (NVS) G Protein-Coupled Receptor Assay for human Adrenergic, Beta 3 Receptor (Adrb3) (AID 2283262)
# Chain of human Adrenergic, Beta 3 Receptor (Adrb3), ADRB3 (gene 155) (P13945 whole entry, looked up): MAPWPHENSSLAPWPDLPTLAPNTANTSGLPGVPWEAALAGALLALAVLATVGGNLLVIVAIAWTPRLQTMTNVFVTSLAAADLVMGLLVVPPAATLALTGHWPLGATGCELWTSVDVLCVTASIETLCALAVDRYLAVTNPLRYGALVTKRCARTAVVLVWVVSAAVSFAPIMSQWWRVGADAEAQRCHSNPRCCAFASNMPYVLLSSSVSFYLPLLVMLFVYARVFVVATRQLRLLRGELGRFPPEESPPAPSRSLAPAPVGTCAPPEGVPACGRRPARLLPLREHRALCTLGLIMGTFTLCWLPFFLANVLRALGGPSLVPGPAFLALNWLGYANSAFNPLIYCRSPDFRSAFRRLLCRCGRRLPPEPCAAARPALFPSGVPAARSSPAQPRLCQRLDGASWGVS
# In short: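 Membranes from SK-N-MC cells pretreated with isoproterenol and 8-bromo-cAMP were used in a radioligand competitive displacement binding assay. Binding was read by filter-based scintillation counting 1 hour after dosing. Primary screening was in duplicate at 25 uM, with concentration series in follow-up.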
# [11] = biological target: human Dopamine Receptor D4.4 (DRD4.4), DRD4 (gene 1815) (UniProt P21917); test: NVS_GPCR_hDRD4.4: NovaScreen (NVS) G Protein-Coupled Receptor Assay for human Dopamine Receptor D4.4 (DRD4.4) (AID 2283264)
# Chain of human Dopamine Receptor D4.4 (DRD4.4), DRD4 (gene 1815) (P21917 whole entry, looked up): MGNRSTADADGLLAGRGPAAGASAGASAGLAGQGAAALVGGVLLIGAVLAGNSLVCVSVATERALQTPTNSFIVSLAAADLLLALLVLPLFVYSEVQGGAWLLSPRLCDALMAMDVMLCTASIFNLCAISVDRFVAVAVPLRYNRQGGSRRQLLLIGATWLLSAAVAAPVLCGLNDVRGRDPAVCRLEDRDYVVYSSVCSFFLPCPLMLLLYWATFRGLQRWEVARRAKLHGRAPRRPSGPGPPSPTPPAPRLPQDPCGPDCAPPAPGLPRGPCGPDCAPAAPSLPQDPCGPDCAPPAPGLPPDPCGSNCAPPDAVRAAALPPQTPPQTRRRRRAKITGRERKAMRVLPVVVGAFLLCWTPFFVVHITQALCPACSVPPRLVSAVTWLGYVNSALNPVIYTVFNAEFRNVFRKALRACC
# In short: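 Radioligand displacement on human DRD4.4 from CHO-derived membranes, 1 hour incubation, bound counts read by filtration and scintillation. Primary screen in duplicate at 25 uM; actives followed up in concentration series.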
# [12] = biological target: human Endothelin Receptor Type A (ETA), EDNRA (gene 1909) (UniProt P25101); test: NVS_GPCR_hETA: NovaScreen (NVS) G Protein-Coupled Receptor Assay for human Endothelin Receptor Type A (ETA) (AID 2283265)
# Chain of human Endothelin Receptor Type A (ETA), EDNRA (gene 1909) (P25101 whole entry, looked up): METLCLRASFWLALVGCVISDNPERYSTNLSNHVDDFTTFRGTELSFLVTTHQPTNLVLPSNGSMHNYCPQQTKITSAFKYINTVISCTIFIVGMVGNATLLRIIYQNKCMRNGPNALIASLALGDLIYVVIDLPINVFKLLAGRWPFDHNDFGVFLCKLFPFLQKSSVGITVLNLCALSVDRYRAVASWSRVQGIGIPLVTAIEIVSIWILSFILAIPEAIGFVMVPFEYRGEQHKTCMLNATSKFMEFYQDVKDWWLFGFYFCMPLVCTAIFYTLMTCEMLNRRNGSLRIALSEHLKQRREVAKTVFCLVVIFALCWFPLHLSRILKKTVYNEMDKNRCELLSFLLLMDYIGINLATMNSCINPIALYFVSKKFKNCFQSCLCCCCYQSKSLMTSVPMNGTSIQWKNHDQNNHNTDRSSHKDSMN
# In short: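 Cell-free radioligand displacement using SH-SY5Y-derived protein, 3 h incubation, filter-based scintillation counting. Primary screen in duplicate at 25 uM; actives then run in concentration-response up to 50 uM; loss of binding fitted versus DMSO.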
# [13] = biological target: human Histamine 1 Receptor (H1), HRH1 (gene 3269) (UniProt P35367); test: NVS_GPCR_hH1: NovaScreen (NVS) G Protein-Coupled Receptor Assay for human Histamine 1 Receptor (H1) (AID 2283268)
# In short: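 Cell-free radioligand displacement at human H1 receptor, 1 h, filter scintillation counting; primary screen 25 uM in duplicate, hits in concentration series; loss of binding fitted vs DMSO.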
# [14] = biological target: Muscarinic acetylcholine receptor M1 (Homo sapiens) (UniProt P11229); test: NVS_GPCR_hM1: NovaScreen (NVS) G Protein-Coupled Receptor Assay for human Muscarinic, M1 Receptor (AID 2283270)
# In short: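 Cell-free radioligand displacement using membrane protein extracted from CHO cells, read by filter-based scintillation counting 1 h after dosing. Loss of bound signal fitted versus DMSO; primary screen single concentration 25 uM in duplicate, actives followed by concentration series.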
# [15] = biological target: Muscarinic acetylcholine receptor M3 (Homo sapiens) (UniProt P20309); test: NVS_GPCR_hM3: NovaScreen (NVS) G Protein-Coupled Receptor Assay for human Muscarinic, M3 Receptor (AID 2283272)
# Chain of Muscarinic acetylcholine receptor M3 (Homo sapiens) (P20309 whole entry, looked up): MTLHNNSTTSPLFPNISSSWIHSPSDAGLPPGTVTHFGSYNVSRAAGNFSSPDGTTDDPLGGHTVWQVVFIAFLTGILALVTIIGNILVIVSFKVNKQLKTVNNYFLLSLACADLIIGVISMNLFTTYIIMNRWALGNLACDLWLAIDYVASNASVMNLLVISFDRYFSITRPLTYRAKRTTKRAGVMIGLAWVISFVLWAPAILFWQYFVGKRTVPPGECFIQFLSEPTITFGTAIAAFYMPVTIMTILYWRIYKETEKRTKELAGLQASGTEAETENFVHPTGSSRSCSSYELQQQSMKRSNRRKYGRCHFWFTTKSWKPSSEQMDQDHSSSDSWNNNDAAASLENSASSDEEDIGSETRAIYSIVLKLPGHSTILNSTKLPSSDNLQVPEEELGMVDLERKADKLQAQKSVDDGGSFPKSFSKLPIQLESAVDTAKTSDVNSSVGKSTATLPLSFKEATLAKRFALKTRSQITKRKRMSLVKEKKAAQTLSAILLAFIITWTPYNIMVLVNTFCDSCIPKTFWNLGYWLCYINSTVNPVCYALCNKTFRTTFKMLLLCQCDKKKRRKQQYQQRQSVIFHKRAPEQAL
# In short: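 Radioligand displacement binding on human M3 receptor in CHO-derived membranes, 1 h incubation, filter-based scintillation counting. Primary screen in duplicate at 25 uM; actives followed up in concentration series; loss of signal versus DMSO.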
# [16] = biological target: human Muscarinic, M4 Receptor, CHRM4 (gene 1132) (UniProt P08173); test: NVS_GPCR_hM4: NovaScreen (NVS) G Protein-Coupled Receptor Assay for human Muscarinic, M4 Receptor (AID 2283274)
# In short: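 Cell-free radioligand displacement using CHO-derived human M4 receptor protein, 1 h after dosing; bound radioactivity by filtration and scintillation counting. Primary screen single 25 uM duplicate, actives followed in concentration series.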
# [17] = biological target: Muscarinic acetylcholine receptor M5 (Homo sapiens) (UniProt P08912); test: NVS_GPCR_hM5: NovaScreen (NVS) G Protein-Coupled Receptor Assay for human Muscarinic, M5 Receptor (AID 2283275)
# Chain of Muscarinic acetylcholine receptor M5 (Homo sapiens) (P08912 whole entry, looked up): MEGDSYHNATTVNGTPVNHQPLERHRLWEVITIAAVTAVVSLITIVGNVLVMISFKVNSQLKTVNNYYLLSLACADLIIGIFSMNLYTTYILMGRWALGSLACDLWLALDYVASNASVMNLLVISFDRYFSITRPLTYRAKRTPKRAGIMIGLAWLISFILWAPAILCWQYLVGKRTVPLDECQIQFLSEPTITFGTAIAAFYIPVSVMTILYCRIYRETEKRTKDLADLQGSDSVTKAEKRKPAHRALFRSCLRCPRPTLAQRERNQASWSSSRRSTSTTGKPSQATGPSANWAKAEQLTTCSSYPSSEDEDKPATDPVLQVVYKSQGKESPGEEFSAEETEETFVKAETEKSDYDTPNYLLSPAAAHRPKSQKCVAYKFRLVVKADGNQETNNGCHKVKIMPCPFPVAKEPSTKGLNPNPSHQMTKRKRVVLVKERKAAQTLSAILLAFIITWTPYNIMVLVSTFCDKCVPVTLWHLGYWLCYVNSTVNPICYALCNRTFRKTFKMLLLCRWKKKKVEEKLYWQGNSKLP
# In short: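 Radioligand displacement on CHO-derived membrane preparations, 1 h, filter-based scintillation counting. Single-concentration duplicate screen at 25 uM; hits (e.g. 30% inhibition) retested in singleton concentration-response up to 50 uM. Loss of binding fitted versus DMSO.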
# [18] = biological target: Neuropeptide Y receptor type 2 (Homo sapiens) (UniProt P49146); test: NVS_GPCR_hNPY2: NovaScreen (NVS) G Protein-Coupled Receptor Assay for human Neuropeptide Receptor Y2 (NPY2) (AID 2283277)
# Chain of Neuropeptide Y receptor type 2 (Homo sapiens) (P49146 whole entry, looked up): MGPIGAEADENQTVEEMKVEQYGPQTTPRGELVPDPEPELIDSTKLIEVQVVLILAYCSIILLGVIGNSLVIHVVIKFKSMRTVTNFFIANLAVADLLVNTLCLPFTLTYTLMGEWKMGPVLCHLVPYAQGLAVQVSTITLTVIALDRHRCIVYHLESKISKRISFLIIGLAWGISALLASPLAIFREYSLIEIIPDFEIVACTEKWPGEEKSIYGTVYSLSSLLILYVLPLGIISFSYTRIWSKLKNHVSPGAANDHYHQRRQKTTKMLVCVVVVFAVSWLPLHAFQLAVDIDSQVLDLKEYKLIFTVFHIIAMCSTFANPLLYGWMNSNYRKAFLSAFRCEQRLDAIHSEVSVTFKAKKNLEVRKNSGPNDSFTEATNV
# In short: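 Radioligand binding on membranes extracted from SK-N-MC cells, cell-free, read 1 h after dosing by filter-based scintillation counting. Loss of signal vs DMSO. Primary screen in duplicate at 25 uM; actives followed up in concentration-response up to 50 uM.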
# [19] = biological target: Muscarinic acetylcholine receptor M2 (Homo sapiens) (UniProt P08172); test: NVS_GPCR_hM2: NovaScreen (NVS) G Protein-Coupled Receptor Assay for human Muscarinic, M2 Receptor (AID 2283273)
# Chain of Muscarinic acetylcholine receptor M2 (Homo sapiens) (P08172 whole entry, looked up): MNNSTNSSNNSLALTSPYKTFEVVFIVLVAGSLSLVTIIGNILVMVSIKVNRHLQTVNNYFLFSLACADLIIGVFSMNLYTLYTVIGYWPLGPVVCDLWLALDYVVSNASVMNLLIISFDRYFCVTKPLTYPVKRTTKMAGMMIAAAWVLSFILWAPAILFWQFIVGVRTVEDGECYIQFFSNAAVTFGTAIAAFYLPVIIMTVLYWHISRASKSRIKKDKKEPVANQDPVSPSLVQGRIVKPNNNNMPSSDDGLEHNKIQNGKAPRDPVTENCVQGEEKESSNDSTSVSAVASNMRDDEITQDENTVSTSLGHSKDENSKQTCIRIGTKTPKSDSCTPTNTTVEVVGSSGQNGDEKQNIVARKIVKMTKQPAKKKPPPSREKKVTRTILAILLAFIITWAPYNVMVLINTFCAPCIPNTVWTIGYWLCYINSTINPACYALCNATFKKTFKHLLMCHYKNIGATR
# In short: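 Radioligand displacement on human M2 receptor membranes from CHO cells, 1 h incubation, filtration with scintillation counting. Primary screen in duplicate at 25 uM; actives retested in concentration series; loss of signal fitted versus DMSO.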
# [20] = biological target: human Neurotensin Receptor (NTS), NTSR1 (gene 4923) (UniProt P30989); test: NVS_GPCR_hNTS: NovaScreen (NVS) G Protein-Coupled Receptor Assay for human Neurotensin Receptor (NTS) (AID 2283279)
# In short: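 Radioligand displacement on human NTSR1 protein from CHO cells, cell-free, 1 h, filter-based scintillation counting. Primary screen at 25 uM in duplicate; hits rerun in concentration-response up to 50 uM.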
smiles,measurement,setting,value
Oc1ccc2ccc3cccc4ccc1c2c34,outcome,[1],inactive
CCCCCCCCn1sccc1=O,AC50,[2],6.02 µM (active)
same,AC50,[3],10.9 µM (active)
same,AC50,[4],26 µM (active)
same,AC50,[5],1.32 µM (active)
same,AC50,[6],6.28 µM (active)
C[C@]12C=CC3=C4CCC(=O)C=C4CC[C@H]3[C@@H]1CC[C@@H]2O,outcome,[7],inactive
same,outcome,[8],inactive
same,AC50,[1],15.6 µM (active)
CCC[CH2][Sn]([Cl])([CH2]CCC)[CH2]CCC,AC50,[9],5.47 µM (active)
same,AC50,[10],9.81 µM (active)
same,AC50,[3],1.78 µM (active)
same,AC50,[11],1.83 µM (active)
same,AC50,[12],0.695 µM (active)
same,AC50,[4],0.525 µM (active)
same,AC50,[7],15.1 µM (active)
same,AC50,[13],1.42 µM (active)
same,AC50,[5],0.445 µM (active)
same,AC50,[14],1.86 µM (active)
same,AC50,[15],1.44 µM (active)
same,AC50,[16],17.6 µM (active)
same,outcome,[17],inactive
same,AC50,[6],1.58 µM (active)
same,AC50,[18],10.3 µM (active)
same,AC50,[1],1.08 µM (active)
CC(C)(C)C(O)(CCc1ccc(Cl)cc1)Cn1cncn1 (stereo not drawn),AC50,[1],13.1 µM (active)
O=[N+]([O-])c1ccc(Oc2ccc(Cl)cc2Cl)cc1,outcome,[5],inactive
same,outcome,[1],inactive
CCOC(=O)[C@]1(c2ccccc2)Oc2ccccc2[C@@H]1N,AC50,[2],0.611 µM (active)
same,AC50,[9],16.8 µM (active)
same,AC50,[10],4.96 µM (active)
same,AC50,[11],0.0481 µM (active)
same,AC50,[4],0.0323 µM (active)
same,AC50,[13],0.471 µM (active)
same,AC50,[5],2.66 µM (active)
same,AC50,[14],6.04 µM (active)
same,AC50,[15],13.3 µM (active)
same,AC50,[19],3.28 µM (active)
same,AC50,[16],13.3 µM (active)
same,AC50,[17],4.93 µM (active)
same,outcome,[20],inactive
Cc1cccc(N)c1N,outcome,[9],inactive
same,AC50,[5],12.1 µM (active)
same,outcome,[6],inactive
same,outcome,[1],inactive
O=[N+]([O-])C(Br)(CO)CO,AC50,[1],1.21 µM (active)
c1ccc2c(c1)-c1cccc3cccc-2c13,outcome,[9],inactive
CCOc1cccc(C2(N3CCN(c4ccccc4)CC3)CCC(C)CC2)c1 (stereo not drawn),outcome,[6],inactive
O=C(N[C@H](c1ccccc1)[C@@H]1CN2CCC1CC2)c1c(Cl)ccc(C(F)(F)F)c1Cl,outcome,[10],inactive
same,AC50,[5],37.5 µM (active)
same,outcome,[14],inactive
same,outcome,[16],inactive
same,AC50,[1],23.9 µM (active)
OCCCBr,outcome,[7],inactive
Cc1cc(N=Nc2ccccc2C)ccc1N,AC50,[11],25 µM (active)
COC(=O)Nc1nc2ccccc2[nH]1,outcome,[18],inactive
N#CC(Br)(Br)C(N)=O,outcome,[5],inactive
same,outcome,[1],inactive
N#CC(Br)Br,outcome,[4],inactive
same,outcome,[7],inactive
same,outcome,[1],inactive
[O-][Cl+]O,outcome,[4],inactive
CCCCCCCCCCCCCN1CC(C)OC(C)C1 (stereo not drawn),outcome,[16],inactive
COP(=S)(OC)SCN1C(=O)c2ccccc2C1=O,AC50,[5],16.8 µM (active)
same,AC50,[1],8.63 µM (active)
CN(C)C(=O)Nc1ccc(Cl)cc1,outcome,[9],inactive
[Cl-].[Cl-].[Hg+2],AC50,[2],0.227 µM (active)
same,AC50,[9],0.925 µM (active)
same,outcome,[10],inactive
same,AC50,[3],10.7 µM (active)
same,AC50,[11],1.76 µM (active)
same,AC50,[12],6.76 µM (active)
same,AC50,[4],0.354 µM (active)
same,AC50,[7],19 µM (active)
same,AC50,[5],0.193 µM (active)
same,AC50,[14],1.47 µM (active)
same,AC50,[15],0.579 µM (active)
same,AC50,[19],1.48 µM (active)
same,AC50,[16],4.13 µM (active)
same,AC50,[17],0.428 µM (active)
same,AC50,[6],14.7 µM (active)
same,AC50,[18],8.85 µM (active)
same,AC50,[1],0.838 µM (active)
O=C(Oc1ccc(Br)cc1)N1CCN2CCC1CC2,AC50,[14],12.5 µM (active)
same,AC50,[15],19.4 µM (active)
same,AC50,[19],16.8 µM (active)
same,AC50,[16],15.3 µM (active)
same,AC50,[17],15.7 µM (active)
CCCCCOC(=O)c1ccccc1C(=O)OCCCCC,outcome,[15],inactive
CCC(C)c1ccc(O)cc1 (stereo not drawn),outcome,[12],inactive
CCN(CC)CCO,outcome,[16],inactive
c1ccc(C2CO2)cc1 (stereo not drawn),outcome,[17],inactive
Cc1ccc(N)c(N)c1,outcome,[1],inactive
